Assay [1] can be described thus: qHTS for Inhibitors of the Functional Ribonucleoprotein Complex (vRNP) of Lassa (LASV) Arenavirus: LASV Primary Screen - GLuc reporter signal (AID 1347082; calls by dose curve; tested in HEK293 reporter line; note: nearly all actives have a fitted effect of over 60% in size; note: potency is the fitted concentration of half-maximal effect; for activity change, negative = inhibition: % is set by controls: 0 for no effect and ±100 for the full control effect). Conditions: LASV minigenome vRNP, Gaussia luciferase reporter; series mostly up to 57.5 µM.
Assay [2] can be described thus: qHTS for Inhibitors of the Functional Ribonucleoprotein Complex (vRNP) of Lassa (LASV) Arenavirus: Viability assay - alamar blue signal for LASV Primary Screen (AID 1347083; calls by dose curve; tested in HEK293 reporter line; note: nearly all actives have a fitted effect of over 80% in size; note: potency is the fitted concentration of half-maximal effect). Conditions: cell viability, alamar blue fluorescence (LASV minigenome counter-screen); series mostly up to 57.5 µM.
Assay [3] is described as follows: qHTS for Inhibitors of the Functional Ribonucleoprotein Complex (vRNP) of Lymphocytic Choriomeningitis Arenaviruses (LCMV): Viability assay - alamar blue signal for LCMV Primary Screen (AID 1347085; calls by dose curve; tested in HEK293 reporter line; note: nearly all actives have a fitted effect of over 80% in size; note: potency is the fitted concentration of half-maximal effect). Conditions: alamar blue viability counter-screen, LCMV vRNP screen cells; series mostly up to 57.5 µM.
In assay [4] the target is Nucleoprotein (Lymphocytic choriomeningitis virus (strain Armstrong)) (UniProt P09992). The assay is described as follows: qHTS for Inhibitors of the Functional Ribonucleoprotein Complex (vRNP) of Lymphocytic Choriomeningitis Arenaviruses (LCMV): LCMV Primary Screen - GLuc reporter signal (AID 1347086). For activity change, negative = inhibition: % is set by controls: 0 for no effect and ±100 for the full control effect. Note: nearly all actives have a fitted effect of over 70% in size. Note: potency is the fitted concentration of half-maximal effect. Conditions: LCMV minigenome vRNP cell assay, Gaussia luciferase reporter; series mostly up to 57.5 µM.

Assay [5] is described as follows: Primary qHTS to identify inhibitors of SARS-CoV-2 cell entry (AID 1645846). Note: nearly all actives have a fitted effect of over 45% in size. Note: potency is the fitted concentration of half-maximal effect. Conditions: SARS-CoV-2 pseudovirus cell entry assay, luminescence; activity change, negative = inhibition: at 57.1 µM (top of the series) unless noted; series mostly up to 57.1 µM. The method in brief: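 Luminescence readout (Bright-Glo luciferase) 48 h after pseudoparticle addition. HEK293-ACE2 cells, 1500/well; compound pre-incubation 1 h; Normalized to spike PP and bald PP.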

Assay [6] can be described thus: qHTS profiling for inhibitors of Plasmodium falciparum (3D7) proliferation (AID 743322; call rule not given here;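 note: infected erythrocytes exposed to compound for 72 h before lysis; 100% = DMSO vehicle wells and 0% = 0.29 µM artemisinin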). Conditions: P. falciparum 3D7 proliferation; at 28.7 µM (top of the series). The method in brief:
(§1)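 Parasite DNA was quantified by SYBR Green I fluorescence (ex 485, em 535 nm) after overnight lysis in saponin/Triton buffer at room temperature. Cultures at 0.3% parasitemia and 2.5% hematocrit were first exposed to compound for 72 h at 37 C; signals were normalised to artemisinin (0.29 uM) and vehicle wells.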

Assay [7] can be described thus: qHTS profiling for inhibitors of Plasmodium falciparum (DD2) proliferation (AID 743323; call rule not given here). Conditions: lower = more inhibition; at 28.7 µM (top of the series). The method in brief:
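Parasite DNA quantified by SYBR Green fluorescence (ex 485, em 535 nm) after saponin/Triton lysis and overnight dark incubation. Cultures: 0.3% parasitemia, 2.5% hematocrit, 72 h, 37 C; data scaled between DMSO and 0.29 uM artemisinin.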

The nature of assay [8]: qHTS profiling for inhibitors of Plasmodium falciparum (HB3) proliferation (AID 743324; active = well fitted curve in the direction sought with a large enough effect; an effect the other way counts as inactive or inconclusive;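 note: 100% = DMSO vehicle wells and 0% = artemisinin-treated control wells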). Conditions: Plasmodium falciparum HB3 blood-stage proliferation; at 28.7 µM (top of the series). An outline of the steps:
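SYBR Green fluorescence (485 ex/535 em) of lysed cultures, incubated overnight at room temperature in the dark, quantifies parasite DNA. Infected erythrocytes at 0.3% parasitemia and 2.5% hematocrit were exposed 72 h; values normalized to DMSO and 0.29 uM artemisinin controls.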

The nature of assay [9]: qHTS profiling of the MIPE4 collection as inhibitors of Plasmodium falciparum (3D7) proliferation (AID 743344; call rule not given here;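 note: scaled between DMSO vehicle wells and 0.29 µM artemisinin as full inhibition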). Conditions: P. falciparum 3D7 in erythrocytes, SYBR Green DNA fluorescence, 72 h; at 28.5 µM (top of the series) unless noted. An outline of the steps:
as §1

Assay [10] in a line: qHTS profiling of the MIPE4 collection as inhibitors of Plasmodium falciparum (DD2) proliferation (Rep 2) (AID 743346; call rule not given here). Conditions: P. falciparum Dd2 in erythrocytes, SYBR Green DNA, 72 h; at 28.5 µM (top of the series) unless noted. An outline of the steps:
as §1

Assay [11] addresses Cytochrome P450 3A4 (Homo sapiens) (UniProt P08684). Description: qHTS Assay for Activators of Cytochrome P450 3A4 (AID 885; active = well fitted curve in the direction sought with a large enough effect; an effect the other way counts as inactive or inconclusive; note: nearly all actives have a fitted effect of over 65% in size). Conditions: recombinant CYP3A4, Luciferin-PPXE luminescence, 60 min; series mostly up to 57.1 µM. The method in brief: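 Luminescent readout of luciferin formed from 25 uM Luciferin-PPXE (KM level) by 20 nM CYP3A4 in 200 mM KPO4, with 60 min NADPH-driven reaction at room temperature after 10 min compound exposure. Ketoconazole (57 uM) defined 100% inhibition.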

Assay [12] is described as follows: VSVG counterscreen qHTS to identify inhibitors of SARS-CoV-2 cell entry (AID 1645847). Note: potency is the fitted concentration of half-maximal effect; nearly all actives have a fitted effect of over 65% in size. Conditions: VSV-G pseudotyped particle entry, luciferase; series mostly up to 57.2 µM. An outline of the steps:
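HEK293-ACE2 cells (Expi293F stably expressing human ACE2) were pretreated with compound for 1 h at 37 °C, then infected with MLV-based VSV-G pseudotyped particles for 48 h. Luciferase luminescence was normalized to VSV-G PP and bald PP wells.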

The target in assay [13] is Alpha-galactosidase (Coffea arabica) (UniProt Q42656). Description: Counterscreen for Glucocerebrosidase Inhibitors: qHTS Assay for Coffee Bean alpha-Galactosidase at pH 4.5 (AID 957; active = well fitted curve in the direction sought with a large enough effect; an effect the other way counts as inactive or inconclusive;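 note: plate controls were enzyme alone for no effect and no enzyme for full effect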). Conditions: purified coffee bean alpha-galactosidase, fluorogenic substrate; series mostly up to 76.9 µM. The method in brief:
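Enzyme is added first (2 nM final), then compounds titrated from 0.7 nM to 77 uM, then 80 uM 4-methylumbelliferyl alpha-D-galactopyranoside; after 20 min at room temperature a pH 10 NaOH/glycine stop precedes fluorescence reading at 365/440 nm.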

Assay [14] shares this target. Description: Counterscreen for Glucocerebrosidase Inhibitors: qHTS Assay for Coffee Bean alpha-Galactosidase at pH 5.9 (AID 998; active = well fitted curve in the direction sought with a large enough effect; an effect the other way counts as inactive or inconclusive;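 note: plate controls were uninhibited enzyme for no effect and no-enzyme basal signal for full effect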). Conditions: coffee bean alpha-galactosidase enzyme assay; series mostly up to 76.9 µM. An outline of the steps:
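Fluorogenic 4-MU substrate hydrolysis, 80 uM substrate and 2 nM coffee bean alpha-galactosidase, pH 5.9 citrate buffer, 20 min at room temperature, then NaOH/glycine stop. Titration 0.7 nM–77 uM, normalized to no-enzyme and enzyme controls, AC50 via Hill equation.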

Assay [15] concerns the target Endonuclease 4 (Escherichia coli (strain K12)) (UniProt P0A6C1). The assay is described as follows: Counterscreen for APE1 Inhibitors: qHTS Validation Assay for Inhibitors of Endonuclease IV (AID 1708; active = well fitted curve in the direction sought with a large enough effect; an effect the other way counts as inactive or inconclusive; note: % is set by controls: 0 for no effect and ±100 for the full control effect). Conditions: E. coli endonuclease IV, DNA cleavage fluorescence; series mostly up to 57.1 µM. The method in brief: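 Incision of a double-stranded 50 nM TAMRA/BHQ-2 abasic substrate was followed kinetically (525/598 nm, reads every 60 s) after 15 min enzyme–compound preincubation with 2 nM EndoIV in pH 7.5 Tris buffer with MgCl2, DTT and Tween-20; concentration-response format.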

The nature of assay [16]: Validation screen for inhibitors of Lassa infection (AID 463096). Note: % is set by controls: 0 for no effect and ±100 for the full control effect. Conditions: Lassa virus infection, cell-based; series mostly up to 46.1 µM.
A short description of assay [17]: Inducers of the Endoplasmic Reticulum Stress Response (ERSR) in human glioma: Validation (AID 504836; active = well fitted curve in the direction sought with a large enough effect; an effect the other way counts as inactive or inconclusive; note: 0% is about no effect). Conditions: human glioma cells, ER stress response reporter; series mostly up to 38.3 µM. The method in brief:
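ERSR induction read as luciferase luminescence (Bright-Glo, 10 min at room temperature) in stably transfected human U87-MG glioma cells exposed to compounds for 16 h, using GRP78 as sensor.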

Assay [18] is described as follows: qHTS for Activators of Parkin Expression: LOPAC Validation Assay (FLuc Reporter) (AID 720573; active = well fitted curve in the direction sought with a large enough effect; an effect the other way counts as inactive or inconclusive;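 note: 0% = DMSO and 100% = positive control compounds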). Conditions: Cell line, PRKN promoter firefly luciferase reporter, vehicle wells = 0, positive control = 100%; series mostly up to 46.1 µM. An outline of the steps:
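Neuronal cell line stably carrying FLuc/NLuc coincidence reporter under Parkin promoter; cells plated 24 h, then compounds added in 7-point dose response for 24 h at 37 C. FLuc luminescence read; normalized to DMSO and positive control (100%).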

Each structure is given as a SMILES string. Records with an inconclusive call do not appear. Active and inactive are the calls of the source. Unless noted, calls come from the whole dose curve.

Nucleoprotein (Lymphocytic choriomeningitis virus (strain Armstrong)), sequence (P09992 whole entry, looked up): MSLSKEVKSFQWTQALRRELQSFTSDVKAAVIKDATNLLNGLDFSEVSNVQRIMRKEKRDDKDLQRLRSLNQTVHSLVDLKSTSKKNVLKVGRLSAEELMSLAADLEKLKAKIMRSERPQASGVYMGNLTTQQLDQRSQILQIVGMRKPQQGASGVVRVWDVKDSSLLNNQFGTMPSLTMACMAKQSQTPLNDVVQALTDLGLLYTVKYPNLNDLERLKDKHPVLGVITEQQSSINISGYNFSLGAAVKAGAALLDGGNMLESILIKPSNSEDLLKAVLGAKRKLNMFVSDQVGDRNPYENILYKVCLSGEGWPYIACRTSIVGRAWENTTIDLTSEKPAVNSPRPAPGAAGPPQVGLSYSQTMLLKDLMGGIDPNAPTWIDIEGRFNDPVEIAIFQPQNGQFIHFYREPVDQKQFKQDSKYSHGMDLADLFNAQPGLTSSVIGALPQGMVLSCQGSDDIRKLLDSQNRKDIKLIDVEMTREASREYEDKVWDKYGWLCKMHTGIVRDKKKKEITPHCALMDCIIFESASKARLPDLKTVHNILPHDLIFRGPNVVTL
Alpha-galactosidase (Coffea arabica), sequence (Q42656 whole entry, looked up): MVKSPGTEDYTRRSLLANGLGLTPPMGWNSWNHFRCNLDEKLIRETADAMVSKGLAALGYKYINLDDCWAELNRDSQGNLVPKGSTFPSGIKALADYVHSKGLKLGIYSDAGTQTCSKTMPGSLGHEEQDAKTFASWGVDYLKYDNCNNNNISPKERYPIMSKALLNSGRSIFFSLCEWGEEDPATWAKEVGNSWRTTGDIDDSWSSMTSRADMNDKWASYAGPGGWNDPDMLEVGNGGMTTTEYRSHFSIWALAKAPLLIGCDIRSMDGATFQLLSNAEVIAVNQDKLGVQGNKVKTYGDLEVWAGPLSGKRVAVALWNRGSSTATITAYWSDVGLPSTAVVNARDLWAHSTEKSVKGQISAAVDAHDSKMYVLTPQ
Cytochrome P450 3A4 (Homo sapiens), sequence (P08684 whole entry, looked up): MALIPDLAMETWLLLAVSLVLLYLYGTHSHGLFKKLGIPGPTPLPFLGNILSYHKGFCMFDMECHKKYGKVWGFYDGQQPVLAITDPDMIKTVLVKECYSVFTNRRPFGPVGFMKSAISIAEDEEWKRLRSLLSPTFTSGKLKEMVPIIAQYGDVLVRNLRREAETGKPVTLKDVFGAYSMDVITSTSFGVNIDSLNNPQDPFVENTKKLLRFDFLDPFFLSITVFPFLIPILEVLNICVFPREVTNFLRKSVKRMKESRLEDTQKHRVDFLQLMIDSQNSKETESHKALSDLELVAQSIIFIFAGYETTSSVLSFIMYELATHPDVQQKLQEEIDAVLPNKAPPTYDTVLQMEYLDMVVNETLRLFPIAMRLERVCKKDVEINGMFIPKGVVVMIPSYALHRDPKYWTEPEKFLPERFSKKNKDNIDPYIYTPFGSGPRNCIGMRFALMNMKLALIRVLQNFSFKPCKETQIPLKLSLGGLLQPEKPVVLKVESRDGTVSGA

Regarding `Cc1cc(Nc2cc(NC(=O)c3c(Cl)cccc3Cl)ccn2)nc(N)n1`, the Potency was 6.11 µM (active) in assay [1]; 3.06 µM (active) in assay [2]; 3.06 µM (active) in assay [3]; 3.85 µM (active) in [4]; 1.41 µM (active) in assay [5].
In the case of `CCn1nnc2c(N3CCOCC3)nc(-c3ccc(NC(=O)Nc4ccc(C(=O)N5CCN(C)CC5)cc4)cc3)nc21`, the Potency is 0.0544 µM (active) in assay [1], 0.0243 µM (active) in assay [2], 0.0306 µM (active) in assay [3] and 0.0385 µM (active) in [4]. The activity change, negative = inhibition in assay [5] is -84.5%.
In the same order, the values of `NC(=O)Nc1sc(-c2ccc(F)cc2)cc1C(N)=O` are 0.432 µM (active), 0.273 µM (active), 0.137 µM (active), 0.273 µM (active) and -30.6%.
For `O=C(O)c1ccccc1C(=O)Nc1ccc(-c2ccccc2)cc1`, the remaining parasite growth % (stronger effect = lower value) in [6] was 93.1%. The activity, percent of control in [7] came to 92.6%. Besides, the remaining proliferation (% of control), lower = more inhibition in assay [8] came to 75.7%. This molecule gave a parasite growth, % of DMSO control in [9] of 93.6%. Further, the parasite growth, % of control (lower = inhibition) in assay [10] came out at 82.2%. In addition, the Potency entry in [1], in assay [2], in assay [3], in assay [4] and in assay [5] was “inactive” each time.
Regarding `CC(C)C[C@H](NC(=O)[C@@H](NC(=O)c1cccc(-c2ccccc2)n1)[C@@H](C)O)B(O)O`, the Potency in assay [1] was 0.685 µM (active); in assay [2], 0.544 µM (active); in assay [3], 1.09 µM (active); in assay [4], 1.09 µM (active). Also, the activity change, negative = inhibition in [5] is -97.4% [at 27.1 µM].
On to `CC(C)[C@H](CO)Nc1nc(Nc2cccc(Cl)c2)c2ncn(C(C)C)c2n1`, for which the Potency entry in assay [11], in assay [1], in [2], in [3] and in [4] was “inactive” each time. Moreover, the Potency in assay [5] was 7.94 µM (active); in assay [12], 8.57 µM (active).
Regarding `c1ccc(CNc2nc(NCc3ccccc3)c3ccccc3n2)cc1`, the Potency in assay [1] is 19.3 µM (active); in assay [2], 24.3 µM (active); in assay [3], 24.3 µM (active); in assay [4], 3.85 µM (active); in assay [5] it was 22.4 µM (active).
In the case of `Cc1cc(CN2CCN(c3c(Br)cnc4nc(-c5ccc(N6CCN(C)CC6)cc5)[nH]c34)CC2)no1`, the Potency entry in [1], in assay [2], in [3] and in [4] was “inactive” in each case. For the same molecule, the Potency in assay [5] is 3.16 µM (active).
As for `CNC(=O)c1ccc(C)c(-n2c(C)cc(OCc3ccc(F)cc3F)c(Br)c2=O)c1`, the Potency result in assay [1], in [2], in assay [3] and in assay [4] was “inactive” throughout. Besides, in [5], the Potency is 22.4 µM (active).
Take `Cc1nc(C(=O)NCC(=O)O)c(O)c2ccc(Oc3ccccc3)cc12`: the Potency result in assay [1], in [2], in [3] and in assay [4] was “inactive” in each case. Further, the activity change, negative = inhibition in assay [5] was -9.8%.
With `C[C@H]1[C@@H](OC(=O)CCC(=O)O)O[C@@H]2O[C@@]3(C)CC[C@@H]4[C@H](C)CC[C@@H]1[C@@]24OO3`, the Potency in [1] is 9.68 µM (active); in [2], 5.44 µM (active); in assay [3], 5.44 µM (active); in assay [4], 3.06 µM (active); in assay [5], 3.16 µM (active).
For `Cc1nc(N)ncc1-c1nc(N2CCOCC2)c2sc(C(C)(C)O)cc2n1`, the Potency was 1.53 µM (active) in assay [1]; 0.863 µM (active) in [2]; 1.09 µM (active) in assay [3]; 1.72 µM (active) in assay [4]; 7.94 µM (active) in [5].
As to `CC(C)NC[C@H](O)COc1cccc2[nH]ccc12`, the molecule was called inactive in [13], in assay [14], in assay [15], in assay [17] and in assay [18]. Besides, the Potency entry in assay [16], in assay [1], in assay [2], in assay [3] and in assay [4] was “inactive” each time.
